Experimental data reported in PubChem BioAssay AID485364 (National Center for Advancing Translational Sciences (NCATS), 2010).
Where “and” joins values, the source holds several entries; their conditions need not be identical. Equal entries are not always repeated. Screen size: about 360,000 compounds; about 11,000 (3.1%) were called active. Another 4% or so got no clear call; they are omitted. Calls follow the shape of the dose curve; as a rule, active = well fitted inhibition curve with a large enough effect; inconclusive = small, poorly fitted or top-dose-only effect; inactive = no such curve, though single readings can be large or run the other way. This excerpt belongs to a sample that is enriched for actives.

What follows are compounds tested against Schistosoma mansoni thioredoxin glutathione reductase (TGR) (UniProt Q962Y6) (assay: qHTS Assay for the Inhibitors of Schistosoma Mansoni Peroxiredoxins). Conditions: purified TGR, DTNB reduction, TNB absorbance 405 nm; series mostly up to 114 µM; activity change, negative = inhibition: at the top concentration.
Outline: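 Kinetic colorimetric format: TGR-catalysed, NADPH-driven DTNB reduction monitored via TNB absorbance. Enzyme dispensed at 20 nM; compound exposure 15 min at room temperature before reaction start.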
% is scaled to controls: 0 for no effect and ±100 for the full control effect; potency is read from the fitted curve at half-maximal effect.
Also: nearly all actives have a fitted effect of over 60% in size.

Row | Compound | activity change, negative = inhibition | Potency
1 | CCOc1cc(NC(=O)Nc2ccccc2)c(OCC)cc1NC(=O)CC | -0.833% (inactive) | 
2 | CCCOc1ccc(C(=O)Nc2ccc3oc(-c4cccc(Cl)c4Cl)nc3c2)cc1 | -6.36% (inactive) | 
3 | Cc1nc2sc(C)c(C)n2c(=O)c1S(=O)(=O)NCCc1ccc(Cl)cc1 | 0.289% (inactive) | 
4 | O=C(NCC(c1cccnc1)N1CCc2ccccc21)c1cccc(C(F)(F)F)c1 (stereo not drawn) | -3.75% (inactive) | 
5 | O=C(CN1C(=O)CCn2nc(-c3ccccc3)cc21)NCc1ccccc1 | 10.6% (inactive) | 
6 | CCOc1ccc(N(Cc2ccccc2)C(=O)c2nc(S(C)(=O)=O)ncc2Cl)cc1 |  | 8.91 µM (active)
7 | CCCc1nn2c(=O)cc(COC(=O)c3ccc(NC(=O)C(C)Oc4ccccc4)cc3)nc2s1 (stereo not drawn) | -1.34% (inactive) | 
8 | C=C(Br)CN1CCN(CC(=C)Br)CC1 |  | 10 µM (active)
9 | CC1(C)CC(=O)C(C=NCCN2CCN(C(=S)Nc3cccc(Cl)c3)CC2)=C(O)C1 | -9.3% (inactive) | 
10 | CC(C)(C)c1ccc(C(=O)N2CCC(c3nc(-c4ccc(S(=O)(=O)N5CCCC5)cc4)no3)CC2)cc1 | 0.494% (inactive) | 
11 | CCOC(=O)c1cc2c(=O)n3ccccc3nc2n(Cc2ccco2)c1=NC(=O)c1ccc(F)cc1 | -33.8% (inactive) | 
12 | O=S(=O)(c1ccccc1)c1nc(-c2ccc(Cl)cc2Cl)oc1N1CCCCC1 | -2.81% (inactive) | 
13 | O=C(CSc1ccc(-c2ccc(F)cc2)nn1)Nc1ccc2c(c1)OCCO2 | 7.31% (inactive) | 
14 | O=C(CCNS(=O)(=O)c1ccccc1C(F)(F)F)NCc1ccc2c(c1)OCO2 | -10.5% (inactive) | 
15 | Cc1c(CNC2CCCCC2)c(C(=O)O)c(C)n1Cc1cccc(Cl)c1 | -3.74% (inactive) | 
16 | O=C(CCS(=O)(=O)c1cc(Br)cc2c1N(C(=O)C1CC1)CC2)Nc1ccc(C(F)(F)F)cc1 | -5.59% (inactive) | 
17 | O=S(=O)(c1ccc(Br)cc1)c1nc(-c2ccccc2)oc1NCc1cccnc1 | 2.3% (inactive) | 
18 | O=C(Nc1cccc([N+](=O)[O-])c1)c1ccc2c(c1)OCO2 | 2.85% (inactive) | 
19 | CC(C)N1C(=O)N(c2ccccc2)C(C)(O)CC1(C)C (stereo not drawn) | 0.967% (inactive) | 
20 | COc1ccc(NC(=O)Cn2c(=O)n(CCC(C)C)c(=O)c3cccnc32)cc1Cl | 4.25% (inactive) | 
21 | Cc1ccc(CCNC(=O)c2ccc3c(c2)N(Cc2cc(C)ccc2C)C(=O)c2ccccc2S3=O)cc1 (stereo not drawn) | 9.69% (inactive) | 
22 | CCOC(=O)c1ccc(N2C(=O)CC(Sc3nc(O)c(CC)c(=O)[nH]3)C2=O)cc1 (stereo not drawn) | 0% (inactive) | 
23 | CN1c2ccc(Cl)cc2-c2nc(SCC(=O)Nc3cc(F)ccc3F)ncc2S1(=O)=O | 0.619% (inactive) | 
24 | O=C1C(=O)N(CC2COc3ccccc3O2)c2ccccc21 (stereo not drawn) | 5.93% (inactive) | 
25 | COC(=O)c1c(NC(=O)CCCOc2ccccc2)sc2c1CCC(C)C2 (stereo not drawn) | -12.3% (inactive) | 

Row | Compound | activity change, negative = inhibition | Potency
26 | Cc1coc2c(O)cc3c(c12)OC1(N2CCCCC2)C(=O)NCCCC31 (stereo not drawn) |  | 17.8 µM (active)
27 | COc1ccc(N2C(=O)C3C(C2=O)C(C(=O)c2ccccc2)N2CCCC32)cc1 (stereo not drawn) |  | 22.4 µM (active)
28 | COc1cccc(CNC(=O)Cn2ncn3c(cc4ccccc43)c2=O)c1 | 1.74% (inactive) | 
29 | COc1cc(NC(=O)CN2CCN(S(=O)(=O)c3ccc(Br)cc3)CC2)cc(OC)c1 | -2.68% (inactive) | 
30 | Cc1ccc(Nc2c(-c3ccc(C)cc3)nc3cnccn23)cc1 | -3.11% (inactive) | 
31 | COc1ccc(-c2noc(CSc3nc(C)cc(=O)[nH]3)n2)cc1OC | -0.744% (inactive) | 
32 | O=C(Nc1ccccc1N1CCCC1)c1ccc2ccccc2c1 | -3.6% (inactive) | 
33 | CC(=O)N1CCN(C(=O)c2cc(-c3ccc(C)o3)nc3ccccc23)CC1 | -8.9% (inactive) | 
34 | COc1ccc(NC(=O)COCc2cc(-c3ccco3)on2)cc1 | 0.166% (inactive) | 
35 | CCOC(=O)c1ccc(-n2c(CCC(=O)O)ccc2-c2ccccc2)cc1 |  | 28.2 µM (active) and 50.1 µM (active)
36 | CCOc1cccc(NC(=O)c2ccc(F)c(S(=O)(=O)N(CC)c3cccc(C)c3)c2)c1 | 1.56% (inactive) | 
37 | O=C(NC1(C(F)(F)F)N=C(c2ccccc2)N(C2CCCCC2)C1=O)c1ccccc1F (stereo not drawn) | -12.4% (inactive) | 
38 | Cc1noc(C)c1C(=O)NCC1COc2ccccc2O1 (stereo not drawn) | 14.9% (inactive) | 
39 | O=C1NC(=O)N(Cc2ccco2)C(=O)/C1=C\c1ccc(-c2ccc(F)cc2)o1 |  | 11.2 µM (active)
40 | COc1ccc(CN(C)C(=O)c2cc(-c3ccc(C)cc3C)nc3ccccc23)c(OC)c1OC | -1.05% (inactive) | 
41 | COc1cccc(CNc2nccn(-c3ccc(OC)c(OC)c3)c2=O)c1 | 10.1% (inactive) | 
42 | Cc1cccc(N2CCN(C(=O)CCSCc3ccccc3F)CC2)c1C | 11.4% (inactive) | 
43 | CCOC(=O)c1sc(NC(=O)/C=C/c2ccc(C(C)C)cc2)c(C(=O)OCC)c1C | 0.526% (inactive) | 
44 | COc1ccc(NC(=O)Cn2c(-c3ccc(OC)cc3)cn(-c3ccc(C)cc3)c2=O)cc1 | -3.25% (inactive) | 
45 | CN1C(=O)/C(=C/c2ccco2)SC1=Nc1cccc(C(=O)O)c1 |  | 14.1 µM (active)
46 | COc1ccc2c(Cl)c(C(=O)NCc3ccco3)sc2c1 | -22.5% (inactive) | 
47 | COc1ccc(OC)c(NC(=O)CN2CCCN(Cc3cc(C)ccc3C)S2(=O)=O)c1 | 0.344% (inactive) | 
48 | CCN(CC)c1ccc(C(=O)NNC(=O)CCc2nc3ccccc3c(=O)[nH]2)cc1 | 1.8% (inactive) | 
49 | Cc1ccccc1-c1nnc(SCC(=O)NCc2ccc3c(c2)OCO3)n1C | -18.6% (inactive) | 
50 | Cc1ccc(NC(=O)c2cc(-c3ccc(C)o3)nc3ccccc23)nc1 |  | 11.2 µM (active)

Row | Compound | activity change, negative = inhibition | Potency
51 | CCOC(=O)C1CCCN(C(=O)c2ccc(CS(=O)(=O)c3ccc(Br)cc3)o2)C1 (stereo not drawn) |  | 20 µM (active)
52 | COc1ccccc1NC(=O)c1c(Br)cnn1C | 10.4% (inactive) | 
53 | CCCCc1nn2c(=O)cc(COC(=O)c3cccc(NC(=O)COc4ccccc4)c3)nc2s1 | -9.99% (inactive) | 
54 | CCC(C)c1ccc2oc(-c3ccc(NC(=O)c4cc5ccccc5o4)cc3)nc2c1 (stereo not drawn) | 0.847% (inactive) | 
55 | COc1cc(C(c2c(NC(=O)c3ccco3)sc(C)c2C)N2CCOCC2)cc(OC)c1OC (stereo not drawn) | -35.7% (inactive) | 
56 | Cc1ccc(S(=O)(=O)N2CCC(C(=O)Nc3cc(C)ccc3C)CC2)cc1 | 21.4% (inactive) | 
57 | CCc1cccc(NC(=O)CN(C)S(=O)(=O)c2ccc3[nH]c4c(c3c2)CCCC4)c1 | -3.12% (inactive) | 
58 | Cc1cccc(-n2ncc(Cl)c(Cl)c2=O)c1 |  | 28.2 µM (active)
59 | Cc1n[nH]c(=O)c2c(NC(=O)COC(=O)c3ncc(Cl)c(Cl)c3Cl)oc(C)c12 |  | 15.8 µM (active)
60 | Cc1ccc(-c2nc3ccccn3c2Nc2c(C)cccc2C)o1 | -13.2% (inactive) | 
61 | O=C(NC(=S)Nc1ccc(NC(=O)c2cccs2)cc1)c1ccc([N+](=O)[O-])cc1 | 1.64% (inactive) | 
62 | CC1CCCN(c2cc3c(cc2F)c(=O)c(S(=O)(=O)c2cccc(Cl)c2)cn3Cc2ccccc2)C1 (stereo not drawn) | -1.38% (inactive) | 
63 | Cc1ccc(NC(=O)c2nc(S(=O)(=O)Cc3cccc(C)c3)ncc2Cl)cc1 |  | 12.6 µM (active)
64 | COc1ccc(CN2CCCC(N3CCc4ccccc4C3)C2)c(O)c1 (stereo not drawn) | -23% (inactive) | 
65 | CN(Cc1ccccn1)Cc1nc(-c2ccc(Cl)cc2)no1 |  | 28.2 µM (active)
66 | COc1cc(OC)c(OC)cc1/C=C/c1nc2cc3ccccc3cc2c(=O)n1-c1ccc(F)c(Cl)c1 | 2.39% (inactive) | 
67 | COc1cc(Cl)ccc1Nc1ncc(C(=O)N2CCN(c3ccccc3OC)CC2)c2ccccc12 | 8.24% (inactive) | 
68 | COCC(C)NS(=O)(=O)c1ccc(N2CCCCS2(=O)=O)cc1 (stereo not drawn) | 0.108% (inactive) | 
69 | CN(CC(=O)Nc1ccc(F)cc1)C(=O)c1ccc(-c2ccc(Cl)cc2)o1 | -27.9% (inactive) | 
70 | CC(C)(C)c1ccc(S(=O)(=O)Nc2ccc(O)c(Sc3nc4ccccc4s3)c2)cc1 | 1.84% (inactive) | 
71 | COc1cccc(N2CC(NS(=O)(=O)c3ccc(Cl)cc3)CC2=O)c1 (stereo not drawn) | -6.5% (inactive) | 
72 | CCC(c1nnnn1Cc1ccco1)N(Cc1cc2cc(OC)ccc2[nH]c1=O)C1CCCCC1 (stereo not drawn) |  | 12.6 µM (active)
73 | O=C(CN1CCN(c2ccc(Cl)cc2)CC1)c1ccccc1 |  | 17.8 µM (active)
74 | Cc1cc(NC(=O)COn2nnc3ccccc32)no1 | 0.17% (inactive) | 
75 | O=C(NCCCN1CCOCC1)c1ccc2c(c1)N(Cc1cccc(F)c1)C(=O)c1ccccc1S2 |  | 22.4 µM (active)

Row | Compound | activity change, negative = inhibition | Potency
76 | N#Cc1ccc(-c2cccs2)nc1SCc1ccc(Br)cc1 | -18.7% (inactive) | 
77 | Cc1cc(C)c(-c2n[nH]c3c2C(c2ccccc2F)N(CCO)C3=O)c(O)c1 (stereo not drawn) | 6.94% (inactive) | 
78 | Cc1ccccc1NC(=S)NNC(=O)c1cccc(Br)c1 | -0.509% (inactive) | 
79 | CCc1nn(CCCC(=O)NCc2ccccc2OC)c(=O)c2cc3occc3n12 | 6.78% (inactive) | 
80 | O=C(c1cc(-c2ccco2)nc2ccccc12)N(Cc1nnc(-c2ccc(Cl)cc2)o1)C1CC1 |  | 8.91 µM (active)
81 | O=C(c1cccc(S(=O)(=O)Nc2ccccc2Cl)c1)N1CCN(C(=O)c2ccco2)CC1 |  | 31.6 µM (active)
82 | O=C(O)c1cc(Cl)c(Cl)cc1C(=O)Nc1cccc2ncccc12 | 2.58% (inactive) | 
83 | Cc1ccc2nc(SCC(=O)N3CCN(c4ccccc4)CC3)nc(=O)n2c1 |  | 50.1 µM (active)
84 | Cc1cc(C)c2c(NC(=O)C3CC3)nn(C)c2n1 | 13.4% (inactive) | 
85 | CSc1oc(-c2cccs2)nc1S(=O)(=O)c1ccc(Br)cc1 | -4.01% (inactive) | 
86 | CC(=O)Nc1ccc(NC(=O)CN2CCCC(C)C2)c(Cl)c1 (stereo not drawn) | 9.99% [at 11.4 µM] (inactive) | 
87 | CC1Cc2cc(/C(O)=C3\C(=O)C(=O)N(CCN4CCOCC4)C3c3ccccc3F)ccc2O1 (stereo not drawn) | -26.7% (inactive) | 
88 | COc1ccc(Cl)cc1NC(=O)CCn1c(=O)c2cccn2c2ccccc21 | -1.03% (inactive) | 
89 | O=C(NC(=S)NC1CCSC1=O)c1ccccc1F (stereo not drawn) | 2.76% (inactive) | 
90 | Cc1ccc(Nc2c(-c3ccc(N(C)C)cc3)nc3nc[nH]n23)cc1 | -3.83% (inactive) | 
91 | COC(=O)COc1ccc2c(c1C)O/C(=C\c1ccco1)C2=O |  | 10 µM (active)
92 | Cc1ccc2c(c1)N(C(=O)CCC(=O)NCc1ccccc1F)CC(C)O2 (stereo not drawn) | 5.57% (inactive) | 
93 | O=S(=O)(c1ccccc1)c1nc(-c2ccccc2)oc1NCCCN1CCOCC1 | -7% (inactive) | 
94 | Cc1ccc(C(=O)N2CCc3cc(CNC(=O)c4ccc(Br)cc4)ccc32)cc1 | 2.43% (inactive) | 
95 | O=S(=O)(NCc1ccccc1)c1ccc(S(=O)(=O)N2CCCC2)cc1 | -0.62% (inactive) | 
96 | O=C(c1cn2ccccc2n1)N1CCc2c([nH]c3ccccc23)C1c1ccccn1 (stereo not drawn) | -15.2% (inactive) | 
97 | Cc1ccccc1-n1c(C)cc(/C=C2\NC(=O)NC2=O)c1C | -28.2% (inactive) | 
98 | CN1CCN(C2(CNC(=O)COc3ccc(C(C)(C)C)cc3)CCCCC2)CC1 | -2.57% (inactive) | 
